What all share (assay): DAPPL (digital affinity profiling via proximity ligation, sequencing); 10 mM Tris-HCl pH 7.5, 50 mM NaCl, 1 mM DTT, 4% glycerol, room temperature, 30 min; GST-TFs on glutathione beads, 16-mer random dsDNA library, 0.1% formaldehyde crosslink after washing; high values mean tight binding
The target in assay [1] is T1, FLI1 (Homo sapiens, UniProt Q01543 1-452).
T1 sequence: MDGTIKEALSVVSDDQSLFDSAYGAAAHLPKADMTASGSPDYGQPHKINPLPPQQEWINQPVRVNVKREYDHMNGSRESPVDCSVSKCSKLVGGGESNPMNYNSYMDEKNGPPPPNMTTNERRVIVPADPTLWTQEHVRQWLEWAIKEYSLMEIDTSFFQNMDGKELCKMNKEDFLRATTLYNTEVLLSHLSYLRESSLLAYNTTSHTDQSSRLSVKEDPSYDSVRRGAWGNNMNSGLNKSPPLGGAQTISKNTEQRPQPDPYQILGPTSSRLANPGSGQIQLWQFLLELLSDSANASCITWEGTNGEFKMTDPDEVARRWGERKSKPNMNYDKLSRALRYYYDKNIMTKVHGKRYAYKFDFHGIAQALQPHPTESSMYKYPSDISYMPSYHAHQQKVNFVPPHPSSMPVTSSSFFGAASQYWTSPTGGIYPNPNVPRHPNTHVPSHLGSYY
To be noted: protein: recombinant; tags: N-terminal GST; dsDNA, one strand shown. The procedure, abridged: (§1)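 Binding signal is given per hexamer as its read frequency for a factor divided by its frequency in the tag-only sample. GST-fused human transcription factors were expressed in yeast, captured on glutathione beads, barcoded with DNA and pooled with that sample, then incubated with 200 nmole of a 16-mer random double-stranded DNA library in Tris/NaCl/DTT/glycerol buffer for 30 min at room temperature. The pools were then washed, crosslinked, proximity-ligated, amplified by PCR and sequenced on an Illumina NextSeq500.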

In assay [2] the target is T2, ELK1 (Homo sapiens, UniProt P19419 1-428).
T2 sequence: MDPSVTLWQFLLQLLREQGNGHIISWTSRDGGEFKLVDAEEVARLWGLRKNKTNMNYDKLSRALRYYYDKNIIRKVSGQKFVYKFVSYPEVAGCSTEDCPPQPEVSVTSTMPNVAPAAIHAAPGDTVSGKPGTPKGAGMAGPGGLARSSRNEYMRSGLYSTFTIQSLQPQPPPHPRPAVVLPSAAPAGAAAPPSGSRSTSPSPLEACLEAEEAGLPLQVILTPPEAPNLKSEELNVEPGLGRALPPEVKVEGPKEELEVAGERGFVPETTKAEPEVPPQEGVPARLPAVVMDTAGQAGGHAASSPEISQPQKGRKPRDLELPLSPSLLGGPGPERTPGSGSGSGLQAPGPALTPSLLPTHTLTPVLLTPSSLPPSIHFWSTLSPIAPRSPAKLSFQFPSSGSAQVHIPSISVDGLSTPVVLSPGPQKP
To be noted: protein: recombinant; tags: N-terminal GST; dsDNA, one strand shown. The procedure, abridged: as §1

Assay [3] addresses T3, GABPA (Homo sapiens, UniProt Q06546 1-454).
T3 sequence: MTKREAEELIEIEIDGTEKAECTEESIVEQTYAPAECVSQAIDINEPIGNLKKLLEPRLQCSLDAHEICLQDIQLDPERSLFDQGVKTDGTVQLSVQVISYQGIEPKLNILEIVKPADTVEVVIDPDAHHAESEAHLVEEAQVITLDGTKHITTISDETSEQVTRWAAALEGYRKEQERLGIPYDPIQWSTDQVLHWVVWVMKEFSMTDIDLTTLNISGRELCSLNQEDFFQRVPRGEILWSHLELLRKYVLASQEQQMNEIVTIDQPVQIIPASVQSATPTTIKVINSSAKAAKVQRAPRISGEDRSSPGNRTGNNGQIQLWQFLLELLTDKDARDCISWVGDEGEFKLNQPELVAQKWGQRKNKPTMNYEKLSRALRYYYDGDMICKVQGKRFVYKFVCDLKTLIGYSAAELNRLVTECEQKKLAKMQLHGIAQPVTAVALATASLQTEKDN
To be noted: protein: recombinant; tags: N-terminal GST; dsDNA, one strand shown. In outline: as §1

The target in assay [4] is T4, ERG (Homo sapiens, UniProt P11308 1-479).
T4 sequence: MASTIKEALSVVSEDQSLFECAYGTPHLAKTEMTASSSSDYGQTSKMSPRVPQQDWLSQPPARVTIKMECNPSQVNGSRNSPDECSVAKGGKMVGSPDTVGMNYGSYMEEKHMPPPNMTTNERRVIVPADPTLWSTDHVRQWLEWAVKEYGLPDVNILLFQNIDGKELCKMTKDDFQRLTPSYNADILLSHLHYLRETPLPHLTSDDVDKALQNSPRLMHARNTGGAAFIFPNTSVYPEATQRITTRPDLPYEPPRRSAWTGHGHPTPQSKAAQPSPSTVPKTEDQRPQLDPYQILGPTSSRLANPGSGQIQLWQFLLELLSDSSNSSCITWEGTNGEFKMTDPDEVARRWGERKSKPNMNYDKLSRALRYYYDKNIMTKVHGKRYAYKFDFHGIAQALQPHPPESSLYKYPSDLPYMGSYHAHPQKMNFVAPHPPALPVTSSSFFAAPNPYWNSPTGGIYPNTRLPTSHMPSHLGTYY
To be noted: protein: recombinant; tags: N-terminal GST; dsDNA, one strand shown. The procedure, abridged:
as §1

The target of assay [5] is ELF1 (Homo sapiens, UniProt P32519 1-619). To be noted: protein: recombinant; tags: N-terminal GST; dsDNA, one strand shown. The procedure, abridged:
as §1

In assay [6] the target is T5, EHF (Homo sapiens, UniProt Q9NZC4 1-300).
T5 sequence: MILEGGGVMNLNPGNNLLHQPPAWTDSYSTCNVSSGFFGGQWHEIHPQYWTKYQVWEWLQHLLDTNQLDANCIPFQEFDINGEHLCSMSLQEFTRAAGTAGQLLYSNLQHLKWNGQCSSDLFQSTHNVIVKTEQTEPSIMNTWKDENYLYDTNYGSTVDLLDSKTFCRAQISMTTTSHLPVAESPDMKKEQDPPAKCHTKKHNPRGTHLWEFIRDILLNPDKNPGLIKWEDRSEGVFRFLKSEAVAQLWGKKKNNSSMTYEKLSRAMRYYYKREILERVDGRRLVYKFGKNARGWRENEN
Particulars: protein: recombinant; tags: N-terminal GST; dsDNA, one strand shown. In outline: as §1

The target of assay [7] is SPI1 (Homo sapiens, UniProt P17947 1-270). To be noted: protein: recombinant; tags: N-terminal GST; dsDNA, one strand shown. The procedure, abridged: as §1
In assay [8] the target is SPIB (Homo sapiens, UniProt Q01892 1-262). Particulars: protein: recombinant; tags: N-terminal GST; dsDNA, one strand shown. In outline: as §1
Sequence of SPIB (Q01892 whole entry): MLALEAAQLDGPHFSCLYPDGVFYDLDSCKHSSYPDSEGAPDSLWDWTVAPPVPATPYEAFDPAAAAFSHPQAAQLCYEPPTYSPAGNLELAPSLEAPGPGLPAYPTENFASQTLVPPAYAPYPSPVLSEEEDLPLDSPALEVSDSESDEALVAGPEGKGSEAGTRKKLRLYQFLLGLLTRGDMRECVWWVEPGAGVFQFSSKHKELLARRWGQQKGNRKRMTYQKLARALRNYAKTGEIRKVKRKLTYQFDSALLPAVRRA
Assay [9] has as its target T6, ELK3 (Homo sapiens, UniProt P41970 1-407).
T6 sequence: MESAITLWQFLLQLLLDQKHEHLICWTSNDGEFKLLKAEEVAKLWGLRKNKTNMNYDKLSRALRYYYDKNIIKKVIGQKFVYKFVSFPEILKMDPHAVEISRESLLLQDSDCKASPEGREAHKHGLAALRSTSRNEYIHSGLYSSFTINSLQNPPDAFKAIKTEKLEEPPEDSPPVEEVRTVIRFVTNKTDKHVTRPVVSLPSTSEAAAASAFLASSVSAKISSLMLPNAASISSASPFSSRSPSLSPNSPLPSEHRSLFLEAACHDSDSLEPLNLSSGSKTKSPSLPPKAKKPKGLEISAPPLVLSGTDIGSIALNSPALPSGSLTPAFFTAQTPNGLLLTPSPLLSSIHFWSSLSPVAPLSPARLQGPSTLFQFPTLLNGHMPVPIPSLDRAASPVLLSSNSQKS
To be noted: protein: recombinant; tags: N-terminal GST; dsDNA, one strand shown. In outline:
as §1

Assay [10] concerns the target T7, FEV (Homo sapiens, UniProt Q99581 1-238).
T7 sequence: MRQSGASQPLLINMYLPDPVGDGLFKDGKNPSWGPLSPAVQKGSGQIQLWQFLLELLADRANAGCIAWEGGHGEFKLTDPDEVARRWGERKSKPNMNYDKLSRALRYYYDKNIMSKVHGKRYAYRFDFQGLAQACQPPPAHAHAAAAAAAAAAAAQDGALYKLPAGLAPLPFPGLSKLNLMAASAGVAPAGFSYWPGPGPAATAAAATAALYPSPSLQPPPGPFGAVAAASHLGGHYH
To be noted: protein: recombinant; tags: N-terminal GST; dsDNA, one strand shown. The procedure, abridged: as §1

The target of assay [11] is ETV5 (Homo sapiens, UniProt P41161 1-510). To be noted: protein: recombinant; tags: N-terminal GST; dsDNA, one strand shown. In outline: as §1
Sequence of ETV5 (P41161 whole entry): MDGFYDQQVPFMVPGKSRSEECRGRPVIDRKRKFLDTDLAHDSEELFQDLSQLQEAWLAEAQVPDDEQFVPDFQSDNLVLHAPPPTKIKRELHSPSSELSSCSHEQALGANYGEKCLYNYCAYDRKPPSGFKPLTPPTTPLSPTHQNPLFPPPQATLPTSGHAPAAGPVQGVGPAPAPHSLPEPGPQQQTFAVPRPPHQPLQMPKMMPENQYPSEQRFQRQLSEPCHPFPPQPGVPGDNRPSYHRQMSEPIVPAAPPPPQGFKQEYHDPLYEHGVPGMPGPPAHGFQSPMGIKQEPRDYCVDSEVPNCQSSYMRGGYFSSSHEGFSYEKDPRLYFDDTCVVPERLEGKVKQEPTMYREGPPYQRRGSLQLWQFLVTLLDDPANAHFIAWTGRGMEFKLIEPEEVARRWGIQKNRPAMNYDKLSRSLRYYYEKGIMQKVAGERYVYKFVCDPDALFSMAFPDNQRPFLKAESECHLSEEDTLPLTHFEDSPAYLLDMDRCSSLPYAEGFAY
Assay [12] addresses HSF1 (Homo sapiens, UniProt Q00613 1-529). To be noted: protein: recombinant; tags: N-terminal GST; chain copies: 3; dsDNA, one strand shown. In outline: as §1
The target in assay [13] is T8, SPIC (Homo sapiens, UniProt Q8N5J4 1-248).
T8 sequence: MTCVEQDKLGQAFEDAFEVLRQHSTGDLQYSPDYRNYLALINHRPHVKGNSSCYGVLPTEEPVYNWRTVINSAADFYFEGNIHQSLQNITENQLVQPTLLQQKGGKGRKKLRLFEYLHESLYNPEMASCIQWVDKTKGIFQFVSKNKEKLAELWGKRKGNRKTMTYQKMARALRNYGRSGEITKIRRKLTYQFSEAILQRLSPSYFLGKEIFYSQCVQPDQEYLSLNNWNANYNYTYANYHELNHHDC
Particulars: protein: recombinant; tags: N-terminal GST; dsDNA, one strand shown. The procedure, abridged: as §1

The target of assay [14] is ELF4 (Homo sapiens, UniProt Q99607 1-663). Particulars: protein: recombinant; tags: N-terminal GST; dsDNA, one strand shown. The procedure, abridged:
as §1

In assay [15] the target is T9, ELK4 (Homo sapiens, UniProt P28324-2 1-405).
T9 sequence: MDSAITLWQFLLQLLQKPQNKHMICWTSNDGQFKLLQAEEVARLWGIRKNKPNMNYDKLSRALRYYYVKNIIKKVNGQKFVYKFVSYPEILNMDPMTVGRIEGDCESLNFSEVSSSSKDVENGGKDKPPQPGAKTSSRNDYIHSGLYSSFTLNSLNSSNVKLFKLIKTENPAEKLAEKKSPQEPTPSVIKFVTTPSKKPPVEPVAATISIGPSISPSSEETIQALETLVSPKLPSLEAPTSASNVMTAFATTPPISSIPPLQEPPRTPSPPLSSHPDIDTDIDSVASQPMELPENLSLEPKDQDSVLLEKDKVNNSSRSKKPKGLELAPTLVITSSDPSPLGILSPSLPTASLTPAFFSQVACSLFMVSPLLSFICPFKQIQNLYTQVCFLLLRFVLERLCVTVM
Particulars: protein: recombinant; tags: N-terminal GST; dsDNA, one strand shown. The procedure, abridged:
as §1

Assay [16] deals with T10, ETV2 (Homo sapiens, UniProt O00321 1-342).
T10 sequence: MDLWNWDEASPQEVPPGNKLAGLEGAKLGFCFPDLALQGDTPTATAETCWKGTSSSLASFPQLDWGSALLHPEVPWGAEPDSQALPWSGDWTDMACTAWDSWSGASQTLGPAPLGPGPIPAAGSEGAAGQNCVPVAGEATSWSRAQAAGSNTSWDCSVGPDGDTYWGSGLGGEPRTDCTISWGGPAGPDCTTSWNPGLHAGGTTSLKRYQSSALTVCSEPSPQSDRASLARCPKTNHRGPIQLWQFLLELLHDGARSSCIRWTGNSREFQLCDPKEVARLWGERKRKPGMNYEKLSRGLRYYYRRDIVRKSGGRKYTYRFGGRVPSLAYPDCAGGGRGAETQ
To be noted: protein: recombinant; tags: N-terminal GST; dsDNA, one strand shown. In outline:
as §1

In assay [17] the target is T11, ELF3 (Homo sapiens, UniProt P78545 1-371).
T11 sequence: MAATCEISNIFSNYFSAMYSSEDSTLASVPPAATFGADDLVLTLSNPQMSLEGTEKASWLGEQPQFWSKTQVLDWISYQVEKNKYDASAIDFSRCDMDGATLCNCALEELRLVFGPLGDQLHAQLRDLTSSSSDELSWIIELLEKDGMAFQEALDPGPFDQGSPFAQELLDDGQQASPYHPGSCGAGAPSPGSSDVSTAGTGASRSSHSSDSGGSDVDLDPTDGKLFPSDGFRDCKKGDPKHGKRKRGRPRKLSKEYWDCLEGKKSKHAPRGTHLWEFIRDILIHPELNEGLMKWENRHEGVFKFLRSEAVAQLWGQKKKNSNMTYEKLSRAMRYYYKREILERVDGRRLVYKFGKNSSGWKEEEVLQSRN
To be noted: protein: recombinant; tags: N-terminal GST; dsDNA, one strand shown. The procedure, abridged:
as §1

In assay [18] the target is CRX (Homo sapiens, UniProt O43186 1-299). To be noted: protein: recombinant; tags: N-terminal GST; dsDNA, one strand shown. The procedure, abridged:
as §1

Assay [19] addresses ETV1 (Homo sapiens, UniProt P50549 1-477). To be noted: protein: recombinant; tags: N-terminal GST; dsDNA, one strand shown. In outline: as §1

Sequence of ELF4 (Q99607 whole entry): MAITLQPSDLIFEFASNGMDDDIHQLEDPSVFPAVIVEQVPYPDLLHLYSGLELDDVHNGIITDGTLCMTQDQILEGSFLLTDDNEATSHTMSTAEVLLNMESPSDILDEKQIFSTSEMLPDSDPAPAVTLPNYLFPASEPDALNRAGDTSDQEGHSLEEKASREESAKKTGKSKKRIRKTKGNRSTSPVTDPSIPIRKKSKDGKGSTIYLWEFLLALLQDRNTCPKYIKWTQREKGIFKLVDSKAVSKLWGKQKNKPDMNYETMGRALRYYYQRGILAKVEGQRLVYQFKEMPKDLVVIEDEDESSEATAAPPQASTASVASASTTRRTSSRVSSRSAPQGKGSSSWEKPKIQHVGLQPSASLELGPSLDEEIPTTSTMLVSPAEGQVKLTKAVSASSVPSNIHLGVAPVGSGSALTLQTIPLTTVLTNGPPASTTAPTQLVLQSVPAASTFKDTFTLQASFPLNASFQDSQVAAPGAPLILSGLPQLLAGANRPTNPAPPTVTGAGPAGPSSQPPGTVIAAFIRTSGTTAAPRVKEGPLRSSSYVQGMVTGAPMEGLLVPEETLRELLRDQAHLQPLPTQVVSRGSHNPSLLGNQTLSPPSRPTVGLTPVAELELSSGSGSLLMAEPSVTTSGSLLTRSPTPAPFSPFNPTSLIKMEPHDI
Sequence of ETV1 (P50549 whole entry): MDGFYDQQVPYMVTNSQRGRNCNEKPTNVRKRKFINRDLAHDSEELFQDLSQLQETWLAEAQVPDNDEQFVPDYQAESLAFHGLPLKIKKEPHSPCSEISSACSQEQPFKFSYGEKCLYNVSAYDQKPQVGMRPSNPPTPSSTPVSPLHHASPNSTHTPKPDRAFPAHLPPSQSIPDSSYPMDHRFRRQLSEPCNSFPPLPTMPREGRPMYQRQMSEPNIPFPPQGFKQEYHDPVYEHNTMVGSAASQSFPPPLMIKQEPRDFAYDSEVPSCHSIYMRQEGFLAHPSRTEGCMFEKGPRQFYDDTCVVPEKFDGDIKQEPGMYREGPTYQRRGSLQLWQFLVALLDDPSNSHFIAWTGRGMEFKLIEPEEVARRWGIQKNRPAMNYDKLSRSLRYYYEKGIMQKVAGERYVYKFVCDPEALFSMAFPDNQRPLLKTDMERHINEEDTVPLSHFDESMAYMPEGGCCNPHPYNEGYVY
Sequence of CRX (O43186 whole entry): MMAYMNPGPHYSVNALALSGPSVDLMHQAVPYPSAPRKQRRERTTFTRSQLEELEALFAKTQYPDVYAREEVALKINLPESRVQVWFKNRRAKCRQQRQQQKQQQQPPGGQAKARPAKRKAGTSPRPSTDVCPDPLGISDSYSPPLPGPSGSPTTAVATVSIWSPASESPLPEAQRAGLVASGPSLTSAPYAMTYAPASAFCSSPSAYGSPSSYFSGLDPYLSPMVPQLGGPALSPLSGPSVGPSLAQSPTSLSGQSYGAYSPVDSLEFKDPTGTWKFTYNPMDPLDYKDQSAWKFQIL
Sequence of HSF1 (Q00613 whole entry): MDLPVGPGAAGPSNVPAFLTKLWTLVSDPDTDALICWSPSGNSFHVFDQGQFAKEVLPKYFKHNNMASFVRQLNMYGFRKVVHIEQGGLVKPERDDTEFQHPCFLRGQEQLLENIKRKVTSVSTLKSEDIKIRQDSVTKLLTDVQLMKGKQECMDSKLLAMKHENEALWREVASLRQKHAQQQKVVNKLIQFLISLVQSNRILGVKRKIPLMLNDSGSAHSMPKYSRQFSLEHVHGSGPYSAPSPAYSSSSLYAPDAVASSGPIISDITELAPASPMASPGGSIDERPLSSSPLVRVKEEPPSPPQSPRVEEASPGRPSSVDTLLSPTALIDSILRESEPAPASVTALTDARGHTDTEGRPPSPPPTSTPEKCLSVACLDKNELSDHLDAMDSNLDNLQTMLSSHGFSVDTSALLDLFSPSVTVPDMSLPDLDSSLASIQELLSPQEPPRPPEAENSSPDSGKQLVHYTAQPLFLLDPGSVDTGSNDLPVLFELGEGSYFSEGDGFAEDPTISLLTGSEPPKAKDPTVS
Sequence of ELF1 (P32519 whole entry): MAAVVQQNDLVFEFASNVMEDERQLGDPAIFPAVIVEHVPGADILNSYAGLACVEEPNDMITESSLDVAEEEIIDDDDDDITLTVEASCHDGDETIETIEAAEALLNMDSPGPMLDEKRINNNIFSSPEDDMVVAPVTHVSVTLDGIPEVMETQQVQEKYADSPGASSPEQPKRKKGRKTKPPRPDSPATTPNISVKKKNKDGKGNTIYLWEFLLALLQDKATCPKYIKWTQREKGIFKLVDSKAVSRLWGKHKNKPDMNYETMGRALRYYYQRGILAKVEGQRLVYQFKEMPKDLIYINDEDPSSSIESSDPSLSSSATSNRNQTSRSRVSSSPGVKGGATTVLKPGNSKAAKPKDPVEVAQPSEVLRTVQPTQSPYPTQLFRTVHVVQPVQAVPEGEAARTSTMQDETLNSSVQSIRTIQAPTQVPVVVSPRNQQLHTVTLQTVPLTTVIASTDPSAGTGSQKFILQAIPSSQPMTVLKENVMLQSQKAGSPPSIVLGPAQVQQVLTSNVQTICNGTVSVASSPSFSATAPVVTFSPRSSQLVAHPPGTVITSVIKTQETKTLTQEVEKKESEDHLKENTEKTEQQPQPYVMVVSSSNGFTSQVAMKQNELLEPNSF

For CACCTT, the binding signal in assay [1] was 1.36 fold enrichment (6-mer frequency, TF over GST control); in assay [2] it was 1.28 fold enrichment (6-mer frequency, TF over GST control); in assay [3], 1.22 fold enrichment (6-mer frequency, TF over GST control); in assay [4] it was 1.26 fold enrichment (6-mer frequency, TF over GST control); in assay [5], 1.24 fold enrichment (6-mer frequency, TF over GST control); in assay [6], 1.34 fold enrichment (6-mer frequency, TF over GST control). Further, the binding signal in [7] is 1.25 fold enrichment (6-mer frequency, TF over GST control); in [8], 1.18 fold enrichment (6-mer frequency, TF over GST control); in [9] it was 1.26 fold enrichment (6-mer frequency, TF over GST control); in assay [10], 1.31 fold enrichment (6-mer frequency, TF over GST control); in assay [11], 1.18 fold enrichment (6-mer frequency, TF over GST control); in [12], 1.08 fold enrichment (6-mer frequency, TF over GST control). Also, the binding signal was 1.2 fold enrichment (6-mer frequency, TF over GST control) in [13]; 1.37 fold enrichment (6-mer frequency, TF over GST control) in assay [14]; 1.39 fold enrichment (6-mer frequency, TF over GST control) in assay [15]; 1.25 fold enrichment (6-mer frequency, TF over GST control) in [16]; 1.26 fold enrichment (6-mer frequency, TF over GST control) in [17]; 1.1 fold enrichment (6-mer frequency, TF over GST control) in assay [18]. In addition, the binding signal in assay [19] is 1.35 fold enrichment (6-mer frequency, TF over GST control).
